Measured values: PubChem BioAssay (EPA / NIEHS)
Results filed as inconclusive are left out. Calls of active or inactive are those of the source. The calls were made as follows: active = hit-call score of the fitted dose curve at least 0.9, where 1 is the maximum; inconclusive = response in the unintended direction; inactive = score below 0.9.

These molecules were tested against Oxysterols receptor LXR-beta (Homo sapiens) (UniProt P55055) (assay: ATG_LXRb_TRANS: Attagene TRANS-FACTORIAL HepG2 Assay for human Liver X Receptor beta (LXRb) (AID 2282981)). Conditions: HepG2 Attagene TRANS GAL4-LXRb reporter, mRNA.
In short: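 HepG2 cells transiently transfected with multiple reporter transcription units carrying chimeric NR-Gal4 proteins acting on GAL4-UAS reporters; compound exposure 24 h. Reporter mRNA quantified by RT-PCR, 6-FAM labelling, HpaI digestion and capillary electrophoresis; gain of signal versus DMSO.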

Oxysterols receptor LXR-beta (Homo sapiens), sequence (P55055 whole entry, looked up, the tested form may be a part): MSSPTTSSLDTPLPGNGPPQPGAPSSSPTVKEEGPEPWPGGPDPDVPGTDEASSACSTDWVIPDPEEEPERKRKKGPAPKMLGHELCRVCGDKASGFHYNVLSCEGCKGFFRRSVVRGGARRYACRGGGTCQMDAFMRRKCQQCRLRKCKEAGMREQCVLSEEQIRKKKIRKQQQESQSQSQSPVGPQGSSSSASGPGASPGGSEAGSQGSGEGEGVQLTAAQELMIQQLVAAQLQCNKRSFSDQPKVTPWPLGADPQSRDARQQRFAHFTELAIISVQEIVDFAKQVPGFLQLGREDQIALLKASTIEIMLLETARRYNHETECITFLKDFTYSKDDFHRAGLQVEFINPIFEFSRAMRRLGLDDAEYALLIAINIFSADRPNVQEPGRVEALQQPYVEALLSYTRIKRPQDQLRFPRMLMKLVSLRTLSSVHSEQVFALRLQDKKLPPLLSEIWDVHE

outcome, inactive:
OCCOc1cccc(OCCO)c1, O=C1c2ccccc2C(=O)N1SC1CCCCC1, Nc1ccc(F)c([N+](=O)[O-])c1, Nc1cccc(S(=O)(=O)c2cccc(N)c2)c1, C=C(C)C(=O)Nc1ccc(Cl)c(Cl)c1, COc1ccc(OC)c(OC)c1, COC(=O)OC, NNc1nc(-c2ccc(N)cc2)cs1, Cc1ccccc1C=O, CC(C)(C)NC(N)=O, CN(C)CCCN, O=C(O)c1cccc(C(F)(F)F)c1, Cc1ccc(Nc2ccc(O)c3c2C(=O)c2ccccc2C3=O)cc1, C=CC(C)(CCC=C(C)C)OC=O (configuration not stated), CC1=CCC2C(C1)C2(C)C (configuration not stated), O=Nc1ccc(Nc2ccccc2)cc1, COC(=O)c1ccc(C)cc1
